Sm TGR block: qHTS Assay for the Inhibitors of Schistosoma Mansoni Peroxiredoxins; purified TGR, DTNB reduction, TNB absorbance 405 nm; Potency, µM (top dose mostly 114 µM), for the others: at the top dose activity change, negative = inhibition, hits mostly inhibitors; actives 3% (n = 360,000); also: potency is read from the fitted curve at half-maximal effect; % is scaled to controls: 0 for no effect and ±100 for the full control effect; nearly all actives have a fitted effect of over 60% in size
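First, TGR (20 nM dispensed) and NADPH were mixed with compound. Second, a 15 min room-temperature incubation followed. Third, further NADPH and then DTNB were added to start the reaction. Finally, TNB absorbance was monitored kinetically.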
Pf growth 96h: Primary qHTS for delayed death inhibitors of the malarial parasite plastid, 96 hour incubation. P. falciparum luciferase reporter growth, 96 h. AID 504834, 2011. Potency, µM (highest dose often 28.7 µM), for the others: top-dose activity change, negative = inhibition, hits mostly inhibitors. actives 6.9% (n = 320,000); also: potency is read from the fitted curve at half-maximal effect; % is scaled to controls: 0 for no effect and ±100 for the full control effect
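P. falciparum expressing integrated firefly luciferase, in erythrocytes at 2% hematocrit, 0.05% parasitemia, incubated with compounds 96 h at 37 C, 5% CO2. Growth inhibition read as loss of luminescence; two-generation exposure targets delayed-death apicoplast inhibitors.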
CHX counter-1: Cycloheximide Counterscreen for Small Molecule Inhibitors of Shiga Toxin; max response, %; actives 12% (n = 300,000); cell reporter, cycloheximide protein synthesis inhibition counterscreen; AID 2314, 2010; in the data active = max response mostly above about 13%, no sharp cut-off; inactive = mostly below about 14%; also: read at 38.3 µM for the half of the compounds with a filed dose; 0% is about no effect
Shiga toxin inh: A qHTS for Small Molecule Inhibitors of Shiga Toxin; Vero cells, Shiga toxin protein synthesis inhibition reporter; inhibition, % at 38.7 µM; actives 9.2% (n = 290,000); in the data active = inhibition mostly above about 28%, no sharp cut-off; inactive = mostly below about 43%; also: 0% is about no effect
NS1 function inh: qHTS Assay for Inhibitors of Influenza NS1 Protein Function; AID 2326, 2010; Potency, µM (doses to about 46.1 µM), for the others: at the highest dose activity, positive = more growth; actives 0.4% (n = 270,000); calls by dose curve; also: potency is read from the fitted curve at half-maximal effect; actives are rising curves; nearly all actives have a fitted effect of over 50% in size
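Compounds were scored for reversing the slow growth caused by influenza A NS1 in S. cerevisiae, measured by optical density at 600 nm. Assay medium contained 2% galactose at pH 6.0; NS1-free yeast of the same strain were the positive control.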
Pf growth 48h: Primary qHTS for delayed death inhibitors of the malarial parasite plastid, 48 hour incubation. P. falciparum luciferase growth in erythrocytes, 48 h. Potency, µM (top dose mostly 28.7 µM), inactives show at the top dose activity change, negative = inhibition, usual class: inhibitors. actives 5.9% (n = 310,000); also: potency is read from the fitted curve at half-maximal effect; % is scaled to controls: 0 for no effect and ±100 for the full control effect
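In quantitative HTS format, infected erythrocytes bearing luciferase-reporter parasites were treated for a single generation at 37 C. Luminescence after adding detection reagent served as the growth measure.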
CHX counter-2: Cycloheximide Counterscreen for Small Molecule Inhibitors of Shiga Toxin (Confirmatory) | Potency, µM (top dose mostly 38.3 µM), inactives show at the highest dose activity (activation), usual class: activators | actives 3% (n = 510) | Cycloheximide counterscreen, protein synthesis reporter, Shiga toxin assay | shares compounds with Shiga toxin inh | AID 2318, 2010; calls by dose curve; also: potency is read from the fitted curve at half-maximal effect; 0% is about no effect
* hit, by the source's call; ? = inconclusive; nt = no result given; [ ] = dose if it differs, or a comment. Only some compounds are listed: those with a hit (about 21% of all), similar ones and a draw of the others. Unless noted, calls follow the shape of the dose curve; as a rule, active = well fitted curve in the direction sought with a large enough effect; inconclusive = small, poorly fitted or top-dose-only effect, or another doubt; inactive = no such curve, though single readings can be large; an effect the other way counts as inactive or inconclusive.

SMILES | Sm TGR block | Pf growth 96h | CHX counter-1 | Shiga toxin inh | NS1 function inh | Pf growth 48h | CHX counter-2
CC1=C(C(N)=O)C(c2ccccc2Br)n2ncnc2N1 (centres undefined) | -5% | nt | nt | nt | nt | nt | nt
O=C(/C=C/Nc1ccc(F)cc1F)c1ccco1 | -5% | -35% | 10 | 49* | -7% | 47% | 0.25µM*
O=C(/C=C/c1ccccc1)NCCc1ccc2c(c1)OCCO2 | 0% | 11% | 8 | 36* | -18% | 6% | -1%
CCOC(=O)c1cccnc1 | nt | -15% | nt | nt | nt | -3% | nt
S=c1nc(-c2ccccc2Cl)[nH][nH]1 | nt | 66% | -2 | -17 | 8% | 8% | nt
CN1CCN(Cc2ccc(N)cc2)CC1 | 38% | 56% | 8 | 27* | 1% | 69% | 1%
O=C(Cn1nc(C(=O)O)c2ccccc2c1=O)Nc1nc(-c2ccccc2)cs1 | -10% | 113% | 6 | 40* | 3% | 88% | ?
COc1ccc(CCNc2oc(-c3ccccc3OC)nc2C#N)cc1OC | -4% | ? | 12 | -5 | -30% | ? | nt
O=C(O)C1=C[C@H](c2csc3ccccc23)C[C@H](OCc2ccc(CO)cc2)O1 | -29% | 15% | -1 | -8 | 2% | 58% | nt
O=c1c(-c2ccc(O)cc2)coc2cc(O[C@@H]3O[C@H](CO)[C@H](O)[C@H](O)[C@H]3O)ccc12 | nt | nt | 11 | 49* | nt | nt | 3%
O=C(C(Sc1ccccc1)c1ccccc1)N1CCOCC1 (centres undefined) | 8% | ? | -1 | 46* | 8% | 7% | -4%
COc1ccc(CC(=O)NC(C)c2nnc(SCC(=O)Nc3nc(C)cs3)n2C)cc1 (centres undefined) | -2% | 47% | 0 | 30* | -6% | -16% | -1%
O=C(CN(c1cccc(Br)c1)S(=O)(=O)c1ccccc1)N1CCc2ccccc2C1 | 2% | nt | nt | nt | nt | nt | nt
CSc1nc2ccc(N3C(=O)C4CCCCC4C3=O)cc2s1 (centres undefined) | 6% | 36% | -3 | 38* | -2% | 48% | ?
CCCCNC(=S)NCCN1CCN(C(=S)NCCCC)CC1 | 9% | -15% | 1 | -9 | nt | -15% | nt
N/C(=N\OC(=O)c1cc([N+](=O)[O-])ccc1Cl)c1cccnc1 | -9% | 1% | -2 | 21 | -3% | 13% | nt
CCOc1ccc(C(=O)NCc2ccccn2)cc1 | 0%[11.4 µM] | 38% | 11 | 7 | 6% | nt | nt
CCOC(=O)C1CCCN(C(=O)c2nn(-c3ccc(OC)cc3)c(=O)c3c2c2ccccc2n3C)C1 (centres undefined) | 5% | nt | nt | nt | nt | nt | nt
CCOC(=O)CSc1nc(-c2ccccn2)ncc1OC | 5% | ? | -2 | -7 | nt | 0% | nt
COc1ccccc1-c1nnc(SCC(=O)c2ccc(Cl)cc2)n1-c1ccccc1 | 9% | nt | nt | nt | nt | nt | nt
O=C(CN1C(=O)COc2ccccc21)c1cccc(Cl)c1 | 2% | ? | -6 | -7 | -13% | 10% | nt
CCOC(=O)c1c(C)n(C)c2ccc(O)c(CN3CCCCC3)c12 | 28% | nt | -1 | -24 | -6% | ? | nt
CC1=C(C)C(OCCBr)N(c2cc(O)c(Cl)cc2F)C1=O (centres undefined) | 28µM* | 78% | 5 | 43* | 12% | 11% | -3%
O=C(CC1CC2CCC1C2)NCCc1ccc(Cl)cc1 (centres undefined) | -5% | 45% | 16 | 49* | -23% | 26% | 2%
O=C(Nc1ccc(Cl)cc1)c1ccncc1 | 7% | 36% | 20 | 52* | -25% | 47% | ?
SMILES | Sm TGR block | Pf growth 96h | CHX counter-1 | Shiga toxin inh | NS1 function inh | Pf growth 48h | CHX counter-2
CC(=O)/C(C#N)=C1\NC(=O)C(Cc2ccc(C)c(C)c2)S1 (centres undefined) | 0% | ? | 11 | 34* | 7% | -28% | 2%
Cc1cc(NC(=O)Nc2ccc(Cl)c(Cl)c2)n(-c2ccccc2)n1 | -3% | -24% | 9 | 21 | 5% | 3% | nt
CC(c1ccco1)N(C(=O)c1cc(Cl)cc(Cl)c1)c1ccccn1 (centres undefined) | 2% | ? | 1 | 24* | -20% | -25% | -1%
CC1(C)Cc2c(cnn2-c2ccccc2)C(NC(=O)CCN2CCCCO2)C1 (centres undefined) | 6% | ? | 4 | 26* | 5% | -14% | 1%
O=C(Nc1ccccc1)Oc1ccccc1 | 6% | nt | 7 | -2 | 2% | 31% | nt
Cc1ccc(OCC(=O)Nc2nnn(C)n2)c(C)c1 | 5% | nt | 5 | 83* | -5% | 36% | ?
O=C(c1ccccn1)c1ccc2ccccc2n1 | 14% | 29% | 10 | 56* | 2% | 12% | -1%
COc1ccc(C(=O)Nc2cccc3nc(C)ccc23)cc1OC | ? | 55% | 10 | 24* | ? | 13% | 1%
CCc1ccc(NC(=O)CCc2c(C)nn(-c3ccc(N4CCCC4)nn3)c2C)cc1 | -3% | nt | nt | nt | nt | nt | nt
Cc1cc(S(=O)(=O)N2CCCC2)ccc1OCC(=O)N1CCCCC1 | 1% | ? | -3 | 19 | -4% | -22% | nt
COc1nc2ccccc2c(=O)n1-c1ccc(C)cc1 | -1% | -8% | -3 | 19* | -6% | -1% | -1%
COC(=O)CN1C(=S)N(c2ccc(Cl)cc2)C(=O)C1CC(=O)Nc1ccc(F)cc1 (centres undefined) | -7% | ? | -1 | -5 | -10% | ? | nt
CC(C)CCNc1nc2c(S(=O)(=O)c3ccc(Br)cc3)nnn2c2ccsc12 | 21% | nt | nt | nt | nt | nt | nt
COc1ccccc1NC(=O)CSc1nc(=O)n2cc(C)ccc2n1 | 0% | 4% | nt | nt | nt | ? | nt
COC(=O)c1c(NC(C)=O)sc(C(=O)Nc2ccccc2)c1C | 13% | -1% | 10 | 28 | -3% | 30% | nt
COc1ccc(N(C(=O)c2csnn2)C(C(=O)NC2CCCC2)c2cccs2)cc1 (centres undefined) | -1% | 1.5µM* | -6 | 56* | -1% | -9% | -4%
O=C(NCCO)c1cccc(Cl)c1 | 0% | 37% | 1 | -8 | -6% | nt | nt
CC1CCCC(NC(=O)c2ccc3snnc3c2)C1C (centres undefined) | -11% | 20% | 8 | 2 | -7% | 31% | nt
O=C(COC(=O)CCCc1nc2ccccc2s1)NC(=O)NCc1ccco1 | -10% | 2% | 0 | -2 | nt | -7% | nt
COc1ccccc1NC(=O)CSc1nnc(CC(=O)Nc2ccccc2F)n1C | 0% | 2% | 11 | 56* | -6% | 6% | -2%
